Screening results from PubChem.
Cruzain Triton – blocks cruzain activity in presence of Triton detergent. 200,000 tested, 0.43% active. purified cruzain, Z-FR-AMC fluorescence, 0.01% Triton. Potency, µM, hits mostly inhibitors; also: nearly all actives have a fitted effect of over 40% in size
Target sequence (P25779 123-467 limits assumed): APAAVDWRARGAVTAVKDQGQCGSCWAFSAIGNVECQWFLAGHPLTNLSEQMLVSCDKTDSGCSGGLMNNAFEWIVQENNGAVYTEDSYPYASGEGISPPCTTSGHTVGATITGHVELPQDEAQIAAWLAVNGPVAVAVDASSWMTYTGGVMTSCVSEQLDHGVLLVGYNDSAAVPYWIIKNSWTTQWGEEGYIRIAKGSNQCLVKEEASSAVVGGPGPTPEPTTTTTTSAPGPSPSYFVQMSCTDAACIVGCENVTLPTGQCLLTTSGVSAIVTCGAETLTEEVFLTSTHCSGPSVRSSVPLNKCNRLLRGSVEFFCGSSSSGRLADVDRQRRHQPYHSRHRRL
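Sodium acetate buffer (100 mM, pH 5.5) containing 5 mM DTT and 0.01% Triton X-100 hosted 1.5 nM cruzain and test compound for 15 min at room temperature. Cleavage of 2 uM Z-FR-AMC was then tracked by fluorescence.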
Cruzain inh noDet – blocks cruzain activity in detergent-free assay | P25779 | purified cruzain, Z-FR-AMC fluorescence, no detergent | Potency, µM, most hits filed as inhibitors | 200,000 tested, 2.3% active | AID 1476; also: nearly all actives have a fitted effect of over 40% in size
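Purified cruzain at 1.5 nM, pre-incubated 15 min with compound at room temperature in 100 mM sodium acetate pH 5.5, 5 mM DTT, 0.00005% Triton X-100. Reaction started with 2 uM Z-FR-AMC; AMC fluorescence increase over 60 s gives rate.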
Hits are given with their value; . = inactive; ? = inconclusive. In the library only some 2.4% were active in any assay of this set; here they are far more common. Calls follow the shape of the dose curve; as a rule, active = well fitted curve in the direction sought with a large enough effect; inconclusive = small, poorly fitted or top-dose-only effect, or another doubt; inactive = no such curve, though single readings can be large; an effect the other way counts as inactive or inconclusive.

SMILES	Cruzain Triton	Cruzain inh noDet
CCN(C(=O)c1cn(-c2cccc(OC)c2)c(=O)c2ccccc12)c1ccccc1C	.	.
COC(=O)c1cc2occc2n1Cc1nc(-c2cccc(Br)c2)oc1C	.	.
COC(=O)c1c(-c2cccs2)csc1NC(=O)COc1ccc(C(C)(C)C)cc1	.	25µM
COc1ccc(NC(=O)c2oc3ccccc3c2NC(=O)Cc2coc3ccc(C)cc23)cc1	.	25µM
COc1ccc(OC)c(CNS(=O)(=O)c2c(C(=O)N3CCCCCC3)c(C)n(C)c2C)c1	.	.
Clc1cccc(N/N=C/c2ccc(N3CCOCC3)s2)c1	.	32µM
O=C(NS(=O)(=O)c1ccc(F)cc1)O[C@@H]1C(=O)c2cc(Br)ccc2O[C@H]1c1ccc2c(c1)OCO2	.	.
O=C(c1cc(C(=O)NCc2ccccc2)c(=O)n(Cc2ccccc2)c1)c1cc(Cl)ccc1O	.	?
Cc1ccc(C2=N/C(=C\N3CCCCC3)C(=O)O2)cc1	.	.
COc1cc2c(cc1NC(=O)C(C)Sc1cccc[n+]1[O-])oc1ccccc12 (stereo not drawn)	.	?
O=C(Nc1ccc(Br)cc1)c1nn(C23CC4CC(CC(C4)C2)C3)cc1Br	.	25.1µM
Cc1ccc(-c2nc(-c3nccc4ccccc34)oc2-c2ccccc2)cc1	.	.
COc1ccccc1-n1c(SCC(=O)Nc2ccc(C)cc2)nc(O)cc1=O	.	.
Cc1c(NC(=O)c2ccc(-c3cccc([N+](=O)[O-])c3)o2)cccc1-c1nc2cc(Cl)ccc2o1	.	3.2µM
CCOC(=O)Cn1c(=NC(=O)c2sc3ccccc3c2Cl)sc2cc(S(N)(=O)=O)ccc21	.	7.9µM
O=C1CCCN1CCCNc1ncnc2c1[nH]c1ccc(Cl)cc12	25µM	16µM
Cc1nc(NC2=NCN(CCCN3CCOCC3)CN2)nc2c(C)cccc12	?	25µM
CCCOc1ccc(-c2nn(-c3ccccc3)cc2/C=C2\SC(=S)N(C3CCS(=O)(=O)C3)C2=O)cc1 (stereo not drawn)	.	4µM
COc1ccc(/C=c2\sc3nc(-c4ccccc4)c(-c4ccccc4)n3c2=O)cc1OC	.	?
Nc1ccc(N=Nc2ccc(-c3ccc(O)cc3)cc2)c2ccc(S(=O)(=O)O)cc12	.	.
CC(C)CC(NC(=O)C(Cc1ccc(OCc2ccccc2)cc1)NC(=O)OC(C)(C)C)C(N)=O (stereo not drawn)	.	.
N#C/C(=C\c1ccc(-c2ccccc2)cc1)c1nc(-c2ccco2)cs1	.	?
Cc1ccccc1OCC(=O)Nc1ccc(N2CCN(S(C)(=O)=O)CC2)cc1	.	?
CCOC(=O)c1cc(-c2ccccc2)n(CCC(=O)Nc2ccc(C(F)(F)F)cc2)c1C	.	.
O=[N+]([O-])c1ccc(N2CCOCC2)cc1NC(c1ccccc1)c1ccccc1	.	?
SMILES	Cruzain Triton	Cruzain inh noDet
CCOc1ccc(CNC(=O)CN2C(=O)CSc3c2c(C)nn3-c2ccccc2)cc1	.	.
CCOC(=O)C1CCCN(C(=O)Cn2ncc3c(C)n(Cc4ccccc4Cl)c(C)c3c2=O)C1 (stereo not drawn)	.	?
Cc1cccc(C)c1NC(=O)COc1cccc(/C=N/NC(=O)C(=O)NCc2ccccc2)c1	.	25µM
Cc1ccc(N2CC(C(=O)Nc3nnc(SCC(=O)Nc4cc(C)on4)s3)CC2=O)cc1 (stereo not drawn)	.	7.9µM
C[C@](O)(c1ccccc1)c1nccc2ccccc12	.	.
O=C(CCCN1C(=O)/C(=C/c2cccs2)SC1=S)NNC(=O)c1ccccc1O	.	.
COc1cc2c(cc1NC(=O)/C=C/c1cc(OC)c(OC)c(OC)c1)oc1ccccc12	.	?
COc1ccc(-c2cc(=O)oc3c4c(ccc23)OCN(Cc2ccccc2)C4)cc1	.	25µM
Cc1cccc(OCC(=O)N(Cc2ccc(C(C)(C)C)cc2)Cc2ccco2)c1	.	.
O=S(=O)(O)c1cc(S(=O)(=O)O)c2c(N=Nc3cccc4ccccc34)c(O)ccc2c1	.	.
CC(C)(C)OC(=O)N/N=C/c1ccc(N2CCOCC2)s1	.	.
COc1ccccc1NC(=O)CSc1nc(N)cc(N)n1	.	.
Cn1c(=O)c2c(nc(-c3ccccc3)n2C)n(Cc2ccccc2)c1=O	.	.
C=CCNc1ncnc2c1[nH]c1ccc(C)cc12	.	.
O=C(CCn1c(=O)oc2ccccc21)Nc1nc2ccccc2s1	.	.
O=C(Nc1cccc(NC(=O)c2ccc(-c3ccc(Br)cc3)o2)c1)c1ccccc1	.	5µM
COC(=O)CN(C#N)c1nc(SC)nc(N(C)C)n1	16µM	13µM
N#CCSc1nc2ccc(N3CCCCC3)cc2c(=O)n1Cc1ccccc1	.	25µM
C=CCCC(=O)Nc1nc(C)c(-c2csc(Nc3cccc(OC)c3)n2)s1	.	16µM
CCCOc1ccc(Cc2nn3c(=O)/c(=C/c4ccco4)sc3nc2=O)cc1	.	10µM
Cc1ccc(C(=O)N2CCc3cc(CNC(=O)c4ccccc4F)ccc32)cc1	.	.
Cc1ccc(O)c(C2=Nc3ccccc3N=C(c3ccc([N+](=O)[O-])cc3)C2)c1	.	20µM
Cc1ccc(C(=O)N/C(=C\c2ccc([N+](=O)[O-])cc2)C(=O)NCCc2ccccc2)cc1	.	?
C=Cc1ccc(Cn2c(=O)n(CC3CCC(C(=O)NC(C)C)CC3)c(=O)c3sccc32)cc1 (stereo not drawn)	.	.
Cc1ccccc1C(=O)Nc1cccc(C(=O)OCc2cc(=O)n3c(C)csc3n2)c1	.	.
SMILES	Cruzain Triton	Cruzain inh noDet
O=[N+]([O-])c1ccc(N2CCCC2)cc1NC(c1ccccc1)c1ccccc1	.	10µM
COc1ccc(OC)c(CCNC(=O)c2cc3c(=O)n(C)c4ccccc4c3n2C)c1	.	?
N/C(=N\c1nc(CSc2ccc(Cl)cc2)cc(=O)[nH]1)Nc1cccc2ccccc12	.	10µM
COc1ccccc1CC(=O)Nc1cc2oc3ccccc3c2cc1OC	.	.
CCOc1ccc(CNC(=O)c2cc3ccccn3n2)cc1OC	.	.
CC(=O)Nc1nc(C)c(-c2csc(Nc3cccc([N+](=O)[O-])c3)n2)s1	.	.
CCOC(=O)c1cc(-c2ccccc2)sc1NC(=O)CC	.	.
COc1ccc(-c2cc3nnc(-c4ccccc4)nc3s2)cc1	.	3.2µM
COc1cc2c(cc1NC(=O)COc1ccc(Br)cc1)oc1ccccc12	.	.
CCN1CCN(C(c2ccc(F)cc2)c2c(O)cc(C)n(CCOC)c2=O)CC1 (stereo not drawn)	.	.
CC1CCN(c2nc3ccccc3nc2C(C#N)C(=O)NC2CCCCC2)CC1 (stereo not drawn)	.	20µM
CCOc1cc(Cn2c(-c3ccc(O)c(OCC)c3)nc3ccccc32)ccc1O	.	.
CCOC(=O)c1c(NC(=O)C2c3ccccc3Oc3ccccc32)sc(C(C)=O)c1C	.	?
Cc1ccc(C(=O)c2cnc3cc4c(cc3c2S(=O)(=O)c2ccccc2)OCCO4)cc1	.	?
